Reference: paper PMC4336329 (PLoS ONE, 2015)
In all, about 310,000 compounds went through this assay and about 14,000 (4.5%) showed an effect of 50% or more. Effects have a minus sign here. For the sample, strong results were picked, then their nearest neighbours and some compounds at random.

target: human ether-à-go-go-related gene (hERG) potassium channel (human, UniProt Q12809); assay: primary screen, population patch clamp on CHO cells stably expressing hERG; higher = less effect of the substance
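Also: peak tail current of the secondary pulse compared with the same well before compound.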

human ether-à-go-go-related gene (hERG) potassium channel, sequence (Q12809 whole entry, looked up): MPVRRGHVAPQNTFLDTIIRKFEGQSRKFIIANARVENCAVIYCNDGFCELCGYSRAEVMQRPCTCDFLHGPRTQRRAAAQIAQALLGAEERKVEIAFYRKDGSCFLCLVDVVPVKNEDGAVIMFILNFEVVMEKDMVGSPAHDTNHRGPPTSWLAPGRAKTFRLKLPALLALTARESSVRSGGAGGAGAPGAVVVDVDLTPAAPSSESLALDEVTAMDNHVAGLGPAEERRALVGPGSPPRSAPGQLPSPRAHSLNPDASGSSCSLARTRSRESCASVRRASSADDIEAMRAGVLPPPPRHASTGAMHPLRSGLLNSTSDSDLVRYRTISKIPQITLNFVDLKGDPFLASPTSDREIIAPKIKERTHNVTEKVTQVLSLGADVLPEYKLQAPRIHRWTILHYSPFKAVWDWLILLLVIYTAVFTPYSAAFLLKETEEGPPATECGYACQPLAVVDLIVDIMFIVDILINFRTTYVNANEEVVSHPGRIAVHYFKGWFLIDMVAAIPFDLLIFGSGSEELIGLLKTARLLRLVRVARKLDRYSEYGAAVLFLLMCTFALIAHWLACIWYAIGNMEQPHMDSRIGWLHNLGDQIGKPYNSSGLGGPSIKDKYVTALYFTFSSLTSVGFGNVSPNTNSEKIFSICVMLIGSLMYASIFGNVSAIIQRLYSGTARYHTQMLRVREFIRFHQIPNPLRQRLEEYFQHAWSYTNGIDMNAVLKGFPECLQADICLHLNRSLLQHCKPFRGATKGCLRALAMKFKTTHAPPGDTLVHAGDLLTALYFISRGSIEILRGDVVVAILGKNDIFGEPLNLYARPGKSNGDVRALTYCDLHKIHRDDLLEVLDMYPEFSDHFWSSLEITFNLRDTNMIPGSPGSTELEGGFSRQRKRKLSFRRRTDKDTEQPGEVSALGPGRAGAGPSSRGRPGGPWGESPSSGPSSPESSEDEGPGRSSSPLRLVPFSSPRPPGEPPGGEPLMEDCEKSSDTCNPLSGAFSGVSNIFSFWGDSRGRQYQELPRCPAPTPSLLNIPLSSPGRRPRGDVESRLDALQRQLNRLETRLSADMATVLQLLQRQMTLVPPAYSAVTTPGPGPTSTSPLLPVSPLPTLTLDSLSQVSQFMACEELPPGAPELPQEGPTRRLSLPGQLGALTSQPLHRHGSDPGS

Compound | hERG current change (%, negative = inhibition) at 10uM
Cc1cc(NC(=O)CSc2nc(-c3ccc(Br)cc3)nc3c2c(=O)n(C)c(=O)n3C)no1 | -8.93%
Cc1nc2c(-c3ccc(F)cc3)c(C)nn2c(C)c1CCC(=O)Nc1ccccc1F | -10.7%
Cc1cc(NCc2ccccc2)c2ccccc2n1.Cl | -67.5%
S=C(NCCN1CCOCC1)N1CCN(c2cccc(Cl)c2)CC1 | -16%
CCC(C)(C)c1ccc(Oc2cccc(C(=O)O)c2)cc1 | 11.5%
Cc1ccc(-c2cc3nc(-c4ccc(Br)cc4)cc(N)n3n2)cc1 | -8.51%
O=S(=O)(Nc1cc(F)ccc1F)c1cccc2nsnc12 | 11.6%
COc1ccc2[nH]c(=O)c(CN(CCc3ccccc3)Cc3nnnn3CC3CCCO3)cc2c1 (stereo not shown) | -53.4%
COc1ccc(N(CC(=O)N2CCN(C)CC2)S(=O)(=O)c2cc(C)ccc2OC)cc1Cl | -60.3%
O=[N+]([O-])c1ccccc1S(=O)(=O)Nc1ccc(S(=O)(=O)N2CCOCC2)cc1 | 14.7%
Oc1ccccc1-c1nc(N2CCN(Cc3ccccc3)CC2)c2ccccc2n1 | 10.5%
Cn1c(N2CCOCC2)c(C#N)c2ccccc21 | -3.19%
CN(C)Cc1nc2c([nH]1)c(=O)n(C)c(=O)n2C | -0.353%
Cc1ccc(C(CNC(=O)c2ccc(Br)o2)N2CCN(C)CC2)cc1 (stereo not shown) | -60.4%
COc1ccc(S(=O)(=O)NCc2ccncc2)cc1NC(=O)c1ccccc1 | -34.7%
O=C(CSc1nnc(-c2cccs2)n1CC1CCCO1)N1CCCC1 (stereo not shown) | -14.4%
CC(NCC#Cc1ccccc1)C(O)c1ccccc1.Cl (stereo not shown) | -1.67%
COC(=O)c1ccccc1C(=O)N1CCOCCN(C(=O)c2ccccc2C(=O)OC)CCOCC1 | 0.0748%
CCC(C)(C)NC(=O)CN(Cc1cccs1)C(=O)CCC(=O)Nc1nccs1 | -36.6%
O=C(OCc1nc2ccsc2c(=O)[nH]1)c1ccccc1 | 0.869%
O=C(Cn1c(CO)nc2ccccc21)Nc1cc(C(F)(F)F)ccc1N1CCOCC1 | 1.37%
CN(C(=O)c1ccc(NC(=O)Cc2ccc(NC(=O)C3CCN(C(=O)CCc4ccccc4)CC3)cc2)cc1)C1CC1 | 9.51%
Cc1c(N=Cc2c(O)n(CCc3ccccc3)c(=O)[nH]c2=O)c(=O)n(-c2ccccc2)n1C | -39.3%
CCCCC1CC1C(=O)Nc1ncc2c(n1)CC(C)(C)CC2=O (stereo not shown) | -57.5%
COc1ccc(OC2CCN(S(=O)(=O)c3ccccc3)CC2)cc1 | -11.6%
Cc1ccc(NC(=S)N(CCN2CCOCC2)Cc2ccccc2F)cc1Cl | -12.3%
CCOC(=O)N1CCN(C(=O)c2cc3c(s2)-c2c(C)cccc2OC3)CC1 | -15.5%
Cc1ccc(C(=O)n2c3ccccc3c3ccccc32)cc1 | 15.9%

Compound | hERG current change (%, negative = inhibition) at 10uM
CN1CCC(=NOc2ccc([N+](=O)[O-])cc2)CC1 | -74.8%
O=C(Oc1ccc2ccccc2c1)c1ccco1 | 5.27%
CC(=O)c1ccc(N2CCN(C(=O)/C=C/c3cccs3)CC2)cc1 | -25%
CSc1nc2nc(-c3ccc(F)cc3)c(CCN3CCN(C)CC3)cn2n1 | -2.66%
COc1cccc(OCc2cc(C(=O)N3CCN(C(=O)c4ccco4)CC3)no2)c1 | -51.7%
CCN1CCN(c2cc(N3CCc4ccccc4C3)c(F)cc2[N+](=O)[O-])CC1 | -51.9%
COc1ccc(CCNC(=O)COC(=O)c2cc(=O)c3ccccc3o2)cc1 | -1.09%
C=CCn1c(SCn2nnc3ccccc3c2=O)nnc1-c1ccc(Cl)cc1 | -61.2%
Cc1ccc(NC(=O)CSc2nc(=O)n(CCN3CCOCC3)c3c2CCCC3)cc1 | -27.5%
COc1ccc(OCc2nc(N)nc(Nc3ccccc3OC)n2)cc1 | 9.46%
Cc1cc(CN(C)C)c(OC(=O)N(C)C)cc1C.Cl | 16.1%
Cc1sc2nc(CN3CCN(c4ccc(O)cc4)CC3)[nH]c(=O)c2c1C | 14.4%
O=C(Cn1cnc2c(nnn2Cc2ccccc2)c1=O)NCc1ccccc1Cl | 5.76%
Cc1ccc(N2C(=O)CC(c3ccsc3)C3=C2CC(C)(C)CC3=O)cc1 (stereo not shown) | 3.75%
COc1ccc(C(=O)/C=C/c2cccc(OCc3ccccc3)c2)cc1CSCC(=O)O | 7.09%
CCC(=O)Nc1ccc(C(=O)Nc2ccc(OC)cc2[N+](=O)[O-])cc1 | 13.7%
CCOc1ccc(NC(=O)CSc2ccc(-c3cccnc3)nn2)cc1 | -5.55%
Cc1c(CNCCC2=CCCCC2)c(C(=O)O)c(C)n1Cc1ccccc1 | -13.3%
OC1C=CSc2nc3ccccc3n21 (stereo not shown) | 4.02%
O=C(Oc1ccc(-c2nc(-c3ccccn3)no2)cc1)c1ccccc1 | 7.73%
COc1ccc(CNC(=O)C2CCN(C(=O)Cc3ccccc3)CC2)cc1 | -13.5%
O=C(CCCNS(=O)(=O)c1cccs1)N1CCN(c2cccc(Cl)c2)CC1 | -56.9%
COc1ccc(C(=O)NCc2ccccc2OC)cc1 | -10.3%
CNS(=O)(=O)c1ccc(Oc2ccc(S(=O)(=O)NC)cc2)cc1 | 13.2%
Cc1ccsc1-c1nc(CN2CCN(C)C(=O)[C@@H]2C)c(C)o1 | -52.5%
Cc1cc(C)n(-c2nc3ccccc3n3c(C)nnc23)n1 | 6.03%
CC(=O)c1cc(CC=C(C)C)c(O)cc1O | -3.51%
